PubChem BioAssay (NCI)
This is part of a sample that, as a whole, favours compounds with a hit. Of some 83,000 tested, about 20% had one in any assay.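 For each line, cells grew in 96-well plates with the test compound present at a single concentration for 48 hours.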 The source made the active and inactive calls. The calls were made as follows: active = growth percent below 10; inactive = the rest.

System: MDA-MB-435 melanoma
Experiment: NCI-60 one-dose screen, 48 h (100 = growth as untreated, 0 = no growth, -100 = all killed)
Details: 10 µM unless noted

| Compound | growth |
| --- | --- |
| COc1ccc(-n2c(SCc3n[nH]c(=S)o3)nc3ccc(Cl)cc3c2=O)cc1 | 94.8% (inactive) |
| CNC(=O)c1cc(Oc2ccc3nc(NC(=O)c4ccc(N5CCOCC5)c(C(F)(F)F)c4)sc3c2)ccn1 | 88.4% (inactive) |
| COc1ccc(/C=C(/C)c2ccc3ccc(OC)cc3[o+]2)c(O)c1 | 38% (inactive) |
| O=C1[C@H]2Cc3c([nH]c4ccccc34)[C@@H](c3ccc(Br)cc3)N2C(=O)CN1C1CCN(CC2CCCCC2)CC1 | -88% (active) |
| O=C(c1ccc(O)cc1)[C@@H]1CN[C@@]2(C(=O)Nc3ccccc32)[C@H]1c1ccc(F)cc1 | 107% (inactive) |
| COc1ccc(/C=C(\C#N)C(=O)N2c3ccccc3Sc3ccc(SC)cc32)cc1F | 97.9% (inactive) |
| CN1CCN(Cc2ccc(NC(=O)c3cncc(C#Cc4cnn5cccnc45)c3)cc2C(F)(F)F)CC1 | 3.16% (active) |
| CCOC(=O)c1c(NC(=O)c2ccccc2C(F)(F)F)sc2c1CCC(=O)C2 | 72.6% (inactive) |
| Nc1nc(-c2cccc([N+](=O)[O-])c2)c(N=Nc2ccccc2)s1 | 64.9% (inactive) |
| Cc1ccc(C(=O)NN2C(=O)/C(=C/C=C/c3ccco3)SC2=S)cc1 | 90.7% (inactive) |
| Cc1nc(-c2ccccc2O)ccc1C(=O)N=Nc1c(O)[nH]c2ccc(Br)cc12 | 102% (inactive) |
| NS(=O)(=O)c1ccc(-n2cc(-c3cccc(NC(=O)c4ccc(N5CCOCC5)c(C(F)(F)F)c4)c3)nn2)cc1 | 62.9% (inactive) |
| CCc1cccc(NC(=O)CNc2cc(S(=O)(=O)N(C)C)cc(C)c2C)c1 | 92.4% (inactive) |
